Compound activity: PubChem BioAssay, The Scripps Research Institute Molecular Screening Center
DAX1 inh-1 = inhibitors of DAX1 repression of SF-1 activated StAR promoter | HEK293T StAR-luciferase reporter, SF-1/DAX-1 repression relief | inhibition, % at 6.8 µM | actives 1.1% (n = 370,000);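 active means inhibition above the mean over all tested compounds plus 3 SD, cut at about 3.6% in these data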;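 further: higher inhibition means more luminescence from relief of DAX-1 repression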
ssDAF-12 act = activates DAF-12 receptor from parasite S. stercoralis. actives 1% (n = 370,000). activation, % at 6.8 µM. HEK293 ssDAF-12/GRIP1 lit1-tk-luc reporter, luminescence; % of 3 µM dafachronic acid response;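 active means activation above the mean over all tested compounds plus 3 SD, cut at about 0.9% in these data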
DAX1 inh-2 = inhibits human nuclear receptor DAX1. P51843. HEK293 Gal4-DAX1 luciferase reporter, luminescence. inhibition, % at 6.75 µM. actives 0.99% (n = 340,000);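 active means inhibition above the mean over all tested compounds plus 3 SD, cut at about 4.2% in these data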;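 further: inhibition shows as a rise in luminescence from relieved DAX1 repression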
Target sequence (P51843 207-470 limits assumed): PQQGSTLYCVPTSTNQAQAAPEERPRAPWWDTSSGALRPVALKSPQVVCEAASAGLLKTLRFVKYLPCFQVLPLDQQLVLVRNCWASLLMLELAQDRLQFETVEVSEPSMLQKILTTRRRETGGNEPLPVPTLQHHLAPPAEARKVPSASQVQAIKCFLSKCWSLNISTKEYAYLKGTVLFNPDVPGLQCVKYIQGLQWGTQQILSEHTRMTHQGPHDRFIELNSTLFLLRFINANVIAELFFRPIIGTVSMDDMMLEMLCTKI
hcDAF12 agonist = H. contortus DAF-12 activation, primary screen; actives 1.4% (n = 370,000); AID 652067; HEK293 hcDAF-12 lit1-tk-luc reporter, luminescence; 0% DMSO, 100% Δ7-dafachronic acid; activation, % at 6.8 µM;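 active means activation above the mean of all tested compounds plus 3 SD, cut at about 5.5% in these data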
hgDAF12 agonist = hgDAF-12 agonism, primary luciferase screen. HEK293 GAL4-hgDAF12 UAS-luciferase reporter, agonist luminescence; normalized to butyrate control. activation, % at 6.8 µM. actives 1.8% (n = 370,000). AID 687014;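 active means activation above a cutoff set at the mean of all screened compounds plus 3 SD, cut at about 10% in these data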
hgDAF12 ag = confirmation of H. glycines DAF-12 agonists; shares compounds with hgDAF12 agonist; HEK293 GAL4-hgDAF12 luciferase reporter, agonist mode; percent of butyrate response; activation, % at 6.8 µM; actives 80% (n = 3,300); AID 743050;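 active means mean activation over triplicate wells above the hit cutoff derived from the earlier primary screen, cut at about 11% in these data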
LXR ag 2 = LXR-beta agonism as DAF-12 counter-screen; shares compounds with hgDAF12 agonist; HEK293 Gal4-LXR luciferase reporter, 24 h; activation, % at 6.8 µM; 3,300 tested, under 10 active; AID 743051;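 active means mean activation of the triplicate above a set limit carried over from the primary screen, none filed active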
Target sequence (P55055 whole entry, looked up, the tested form may be a part): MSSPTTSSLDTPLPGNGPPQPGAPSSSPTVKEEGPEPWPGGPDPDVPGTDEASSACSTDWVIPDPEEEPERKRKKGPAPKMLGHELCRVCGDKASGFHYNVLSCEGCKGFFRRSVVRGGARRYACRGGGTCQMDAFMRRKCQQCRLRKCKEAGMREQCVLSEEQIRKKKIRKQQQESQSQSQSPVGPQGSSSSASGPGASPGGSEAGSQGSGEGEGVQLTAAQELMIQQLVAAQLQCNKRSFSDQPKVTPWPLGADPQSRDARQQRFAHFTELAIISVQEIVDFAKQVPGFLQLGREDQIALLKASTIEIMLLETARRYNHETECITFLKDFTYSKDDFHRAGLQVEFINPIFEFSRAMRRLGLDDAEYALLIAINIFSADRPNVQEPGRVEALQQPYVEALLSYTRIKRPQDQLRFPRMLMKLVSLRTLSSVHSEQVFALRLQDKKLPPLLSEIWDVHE
Each line names hits and unclear results; the compound was inactive in the other large screens (follow-up assays come after a bar, where shown). Most compounds without a hit are left out; they make up all but 4.1% or so of the library.

COc1ccc(/C=C/C(=O)NC2=NCCS2)c(OC)c1	hgDAF12 agonist 14.0 (no result: DAX1 inh-1, DAX1 inh-2) | hgDAF12 ag 14.6 | LXR ag 2 inactive
Cc1ccc(CNC(=O)CCn2c(=O)oc3ccccc32)cc1	hgDAF12 agonist 13 | hgDAF12 ag inactive | LXR ag 2 inactive
CCOc1ccc(-c2ccc(SCC(=O)Nc3nnc(C)s3)nn2)cc1	DAX1 inh-1 4.3, hgDAF12 agonist 13 | hgDAF12 ag 17 | LXR ag 2 inactive
CC1CN(C(=S)SCCN2Cc3ccccc3C2=O)CC(C)O1 (stereo unspecified)	none
Cc1ccc(S(=O)(=O)NCC(=O)OCC(=O)N(C)C2CCCCC2)cc1	none
COc1ccc(OC)c2nc(-c3ccc4c(c3)OCO4)ccc12	DAX1 inh-2 5.7, hcDAF12 agonist 6.4, hgDAF12 agonist 15 | hgDAF12 ag 18 | LXR ag 2 inactive
Cc1ccc(CONC(=O)c2ccccc2)cc1	hgDAF12 agonist 14.9 | hgDAF12 ag 11.4 | LXR ag 2 inactive
Cc1cc(NC(=O)c2cccc(F)c2)ncc1NC(=O)c1ccco1	hgDAF12 agonist 14.7 | hgDAF12 ag 11.6 | LXR ag 2 inactive
Cc1cc(N2CCNC[C@@H]2C)ccc1N1CCN(Cc2ccccc2)[C@@H](C)C1	none (no result: DAX1 inh-2)
CC(C)N=C1NN=C(c2ccc(Cl)c(Cl)c2)CS1	hgDAF12 agonist 19.3 (no result: DAX1 inh-2) | hgDAF12 ag 18.7 | LXR ag 2 inactive
C/C(=N\NC(=O)c1ccc(Cl)cc1)c1cccs1	DAX1 inh-1 4.4, ssDAF-12 act 1.8, hgDAF12 agonist 15 | hgDAF12 ag 18 | LXR ag 2 inactive
COc1ccc(-c2cn3nc4c(nc3n2)CCCC4)cc1	none
CC1CCN(S(=O)(=O)N2CCCC(C(=O)NCc3ccccc3Cl)C2)CC1 (stereo unspecified)	none
COc1ccc(OC)c(NC(=O)c2cc3c(=O)n4ccccc4nc3n2C)c1	none
O=C(NC1CCOCC1)C1CCC(=O)N(CCc2ccc(Cl)cc2)C1 (stereo unspecified)	none
Cc1nc2ccc(NC(=O)c3cnc(Cl)c(Cl)c3)cc2s1	none
Cc1ncoc1C(=O)N1CCc2c([nH]c3ccccc23)C1c1ccccc1F (stereo unspecified)	hgDAF12 agonist 16 | hgDAF12 ag inactive | LXR ag 2 inactive
O=C(Nc1nccs1)c1ccc(-c2ccc([N+](=O)[O-])cc2)o1	hgDAF12 agonist 18.1 | hgDAF12 ag 11.6 | LXR ag 2 inactive
O=C(Nc1ccn(Cc2ccccc2)n1)c1ccc2c(c1)OCO2	hgDAF12 agonist 16 | hgDAF12 ag inactive | LXR ag 2 inactive
Cc1cccc(C)c1C(O)c1ncc(-c2cccc(F)c2)[nH]1 (stereo unspecified)	none (no result: DAX1 inh-2)
COc1ccc(C(=O)n2cnc3ccccc32)cc1Br	none
O=C1Cn2nnc(-c3ccccc3)c2C2c3cc(Br)ccc3CCN12 (stereo unspecified)	none (no result: DAX1 inh-2)
CC(=O)COc1ccc2cc(-c3ccccc3)c(=O)oc2c1	hcDAF12 agonist 6.2, hgDAF12 agonist 17.1 | hgDAF12 ag 17.0 | LXR ag 2 inactive
Cc1csc(SCC(=O)Nc2nccs2)n1	none
Cc1ccc(OCC(=O)O/N=C(\N)c2ccccn2)cc1	DAX1 inh-1 3.8, hgDAF12 agonist 15 | hgDAF12 ag 14 | LXR ag 2 inactive
CCc1ccc(NC(=O)N2CCC(c3ccccc3)C2)cc1 (stereo unspecified)	DAX1 inh-1 3.7, hgDAF12 agonist 18 | hgDAF12 ag 14 | LXR ag 2 inactive
COc1cccc(/C=N/NC(=O)C(=O)N/N=C/c2cccc(OC)c2OC)c1OC	none
Cc1nc2cc(C(=O)N3CCN(C(=O)OCc4ccccc4)CC3)ccc2n1C1CCCC1	none (no result: DAX1 inh-2)
Cc1ccc(C(=O)NCCc2c[nH]c3ccccc23)c(C)c1	hgDAF12 agonist 14.7 | hgDAF12 ag 12.4 | LXR ag 2 inactive
Cc1nn(-c2ccccc2)c2[nH]c(=O)cc(C(F)F)c12	none
COC(=O)c1ccn(Cc2ccccc2Cl)n1	hgDAF12 agonist 14 | hgDAF12 ag inactive | LXR ag 2 inactive
O=C(Cn1ccc([N+](=O)[O-])n1)N1CCCCCC1	none
Cc1ccccc1C(=O)NC(CC(C)C)C(=O)OCc1cc(=O)n2cc(Br)ccc2n1 (stereo unspecified)	hgDAF12 agonist 14 | hgDAF12 ag 11 | LXR ag 2 inactive
Cc1cccc(NC(=O)NN(C(=O)c2ccccc2Cl)C(C)(C)C)c1	hgDAF12 agonist 13 (no result: DAX1 inh-2) | hgDAF12 ag inactive | LXR ag 2 inactive
COc1ccc(-c2csc(N=C(N)N)n2)cc1	hgDAF12 agonist 16.0 | hgDAF12 ag 10.8 | LXR ag 2 inactive
Cc1nc(-c2ccccc2)nc(-c2ccccc2)n1	none
O=C1NCCN1c1ccccc1	none
Cc1ccc(SCc2nc3ccccc3[nH]2)cc1	hgDAF12 agonist 13.8 | hgDAF12 ag 11.5 | LXR ag 2 inactive
CCOC(=O)c1sc(NC(=O)c2sccc2C)cc1C	ssDAF-12 act 1.2, hcDAF12 agonist 6.4, hgDAF12 agonist 17 | hgDAF12 ag 17 | LXR ag 2 inactive
CCOC(=O)c1ccc(Cl)c(NC(=O)c2ccc(-c3ccccc3)cc2)c1	none
O=C(/C=C/c1ccccc1[N+](=O)[O-])Nc1ccccc1	DAX1 inh-1 4.0, DAX1 inh-2 6.7, hgDAF12 agonist 18 | hgDAF12 ag 16 | LXR ag 2 inactive
O=C(c1cc(-c2ccc(Cl)c(Cl)c2)on1)N1CCCCC1	none
Cc1ccc2nc(-c3ccc(Cl)cc3)c(Cc3cccc(Cl)c3)n2c1	DAX1 inh-1 3.9, hgDAF12 agonist 13.2 (no result: DAX1 inh-2) | hgDAF12 ag inactive | LXR ag 2 inactive
N#Cc1ccc(/C=C2\CCCCn3c2nc2cc(C(=O)O)ccc2c3=O)cc1	none
Cn1cccc1C(=O)N1CCN(S(=O)(=O)c2ccccc2F)CC1	none (no result: DAX1 inh-2)
Cc1nn(-c2ccccc2)c(N)c1N=Nc1ccc2ccccc2c1	hgDAF12 agonist 23 | hgDAF12 ag 18 | LXR ag 2 inactive
CCN(C(=O)CSc1nnc(-c2cccc(F)c2)n1N)c1c(N)n(Cc2ccccc2)c(=O)[nH]c1=O	hgDAF12 agonist 19 | hgDAF12 ag inactive | LXR ag 2 inactive
CC[C@@]1(C(=O)OC)N[C@H](CN(C)S(=O)(=O)c2ccc(OC)cc2)[C@@H]2C(=O)N(C)C(=O)[C@@H]21	none
COC(=O)CNC(=O)CN1C(=O)N(c2ccccc2)C(N(O)C(=O)Nc2ccccc2)C1(C)C (stereo unspecified)	none
O=C(CCC(=O)OCc1ccc(C(=O)Oc2ccccc2)cc1)Nc1cccc2ccccc12	none
O=C(Nc1cnc2ccccc2c1)C1COc2ccccc2O1 (stereo unspecified)	hgDAF12 agonist 14 | hgDAF12 ag inactive | LXR ag 2 inactive
Cc1cccc(N=Nc2c(C)nn(-c3ccccc3)c2N)c1C	hgDAF12 agonist 15.7 | hgDAF12 ag 10.7 | LXR ag 2 inactive
O=C(Cc1c(F)cccc1Cl)Nc1nc2ccccc2s1	none
Cc1ccccc1OCc1nc2ccccc2[nH]1	hgDAF12 agonist 19.1 | hgDAF12 ag 17.4 | LXR ag 2 inactive
Cc1ccc(NC(=O)C2CCN(S(=O)(=O)c3cccnc3)CC2)cc1C	none
